# Laboratory results: PubChem BioAssay
# Active and inactive are the calls of the source. Unless noted, no rule for the calls is given here.
# What was measured:
# [1] = compound effects on lung adenocarcinoma cell viability – A549, calcein-AM fluorescence, 48 h, basal, profiling panel (AID 1162); details: higher = more signal; also: test concentration not given here
# [2] = compound effects on differentiated 3T3-L1 adipocyte viability – cell-based, 3T3-L1 adipocytes, calcein-AM fluorescence, 48 h, basal, profiling panel (AID 1163); details: 3T3-L1 adipocytes viability, higher = more signal; also: test concentration not given here
# [3] = compound effects on hepatocellular carcinoma cell viability – HepG2, calcein-AM fluorescence, 48 h, basal, profiling panel (AID 1164); details: higher = more signal; also: test concentration not given here
# [4] = compound effects on multiple myeloma cell viability – MM1S, calcein-AM fluorescence, 48 h, basal, profiling panel (AID 1165); details: higher = more signal;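 also: viability of MM1S multiple myeloma cells under basal unstimulated conditions; test concentration not given here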
# [5] = calcein-AM signal in unstimulated myeloma cells – cell-based, calcein-AM fluorescence, 48 h, PK04 Diversity Set, profiling panel (AID 1166); details: higher = more signal; RPMI8226 myeloma viability, calcein-AM fluorescence, 48 h unless noted;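 also: cells grown under basal conditions without added stimulus; test concentration not given here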
# [6] = JC-1 mitochondrial signal, unstimulated HepG2 cells – cell-based, JC-1 fluorescence, 24 h, 100 nL compound, profiling panel (AID 1167); details: HepG2 mitochondrial potential, higher = more signal; also: test concentration not given here
# [7] = JC-1 mitochondrial signal, unstimulated adipocytes – cell-based, JC-1 fluorescence, 3T3-L1 adipocytes, 24 h, 100 nL compound, profiling panel (AID 1168); details: JC-1 mitochondrial fluorescence; higher = more signal, called active from +8 up or from −8 down unless noted; also: test concentration not given here
# [8] = JC-1 mitochondrial signal, unstimulated myeloma cells – cell-based, JC-1 fluorescence, RPMI8226, 24 h, 100 nL compound, profiling panel (AID 1169); details: higher = more signal; RPMI8226 myeloma, JC-1 mitochondrial potential fluorescence, 24 h unless noted; also: test concentration not given here
# [9] = JC-1 mitochondrial signal, unstimulated MM1S myeloma – cell-based, JC-1 fluorescence, 24 h, 100 nL compound, profiling panel (AID 1170); details: MM1S mitochondrial potential, higher = more signal; also: test concentration not given here
# [10] = resazurin metabolic signal in A549 cells – cell-based, resazurin fluorescence, 24 h, PK04 Diversity Set, profiling panel (AID 1171); details: A549 viability; higher = more signal, called active from +8 up or from −8 down unless noted; also: test concentration not given here
# [11] = resazurin metabolic signal in HepG2 cells – cell-based, resazurin fluorescence, 24 h, PK04 Diversity Set, profiling panel (AID 1172); details: HepG2 viability, higher = more signal; also: test concentration not given here
# [12] = budding yeast growth changes without added modifier – OD600, strain BY4716, 24 h, basal condition, primary screen (AID 1173); details: S. cerevisiae BY4716 growth, OD600, 24 h; higher = more signal, called active from +8 up or from −8 down unless noted
# [13] = viability profiling in MM1S myeloma cells – cell-based, resazurin fluorescence, basal, 24 h, PK04 Diversity Set, profiling panel (AID 1174); details: higher = more signal, called active from +8 up or from −8 down unless noted; also: test concentration not given here
# [14] = biological target: Dihydroorotate dehydrogenase (quinone), mitochondrial (Plasmodium falciparum (isolate 3D7)) (UniProt Q08210); experiment: inhibition of P. falciparum DHODH – biochemical, C-terminal His tag, absorbance 600 nm, primary screen (AID 1175); details: PfDHODH enzyme, DCIP absorbance 600 nm; higher = more signal, called active from +8 up or from −8 down unless noted;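 also: recombinant parasite enzyme with a five histidine tag at its C terminus; test concentration not given here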
# Chain of Dihydroorotate dehydrogenase (quinone), mitochondrial (Plasmodium falciparum (isolate 3D7)) (Q08210 whole entry, looked up): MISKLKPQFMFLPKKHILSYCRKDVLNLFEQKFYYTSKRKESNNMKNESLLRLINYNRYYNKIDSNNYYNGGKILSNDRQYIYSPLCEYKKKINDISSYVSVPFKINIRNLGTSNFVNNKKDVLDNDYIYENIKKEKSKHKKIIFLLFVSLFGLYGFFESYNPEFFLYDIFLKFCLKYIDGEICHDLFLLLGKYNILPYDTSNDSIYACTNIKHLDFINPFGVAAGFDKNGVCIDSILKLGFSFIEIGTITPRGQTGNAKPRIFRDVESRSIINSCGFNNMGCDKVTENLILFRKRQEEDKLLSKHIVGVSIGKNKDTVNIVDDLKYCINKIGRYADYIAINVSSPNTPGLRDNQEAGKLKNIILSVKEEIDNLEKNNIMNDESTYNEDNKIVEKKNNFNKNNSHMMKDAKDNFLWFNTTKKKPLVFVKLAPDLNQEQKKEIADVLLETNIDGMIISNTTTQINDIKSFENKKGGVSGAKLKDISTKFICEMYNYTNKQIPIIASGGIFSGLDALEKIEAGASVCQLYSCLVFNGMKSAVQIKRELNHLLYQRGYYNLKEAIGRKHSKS
# [15] = inhibition of PAO1 biofilm formation – strain PAO1, LB-PBS medium, absorbance 600 nm, primary screen (AID 1176); also: test concentration not given here; details: P. aeruginosa PAO1 growth/biofilm, A600, 12 h; higher = more signal
# [16] = growth modulation of vineyard yeast isolate – strain RM11-1a, OD600, basal, 24 h, primary screen (AID 1177);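 also: cultures grown under basal conditions with no added stressor; test concentration not given here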; details: S. cerevisiae RM11-1a growth, OD600, 24 h; higher = more signal, called active from +8 up or from −8 down unless noted
# [17] = growth of efflux-deficient E. coli DRC39 – strain DRC39, OD650, 24 h, E. coli filamentation inducers, primary screen (AID 1178);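 also: growth measured as culture turbidity by optical density at 650 nm; test concentration not given here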; details: E. coli DRC39 acrAB; higher = more signal, called active from +8 up or from −8 down unless noted
# [18] = growth of efflux-deficient E. coli DRC39 – strain DRC39, OD650, 48 h, E. coli filamentation inducers, primary screen (AID 1179);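 also: screen aims at cell division blockers that make cells filament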; details: E. coli DRC39 delta-acrAB growth, higher = more signal, called active from +8 up or from −8 down unless noted
# [19] = viability profiling in RPMI8226 myeloma cells – cell-based, resazurin fluorescence, basal, 24 h, PK04 Diversity Set, profiling panel (AID 1180); details: higher = more signal; RPMI8226 viability, resazurin fluorescence, 24 h unless noted;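 also: RPMI8826 multiple myeloma cell line at 5000 cells per well; test concentration not given here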
# [20] = biological target: E3 ubiquitin-protein ligase XIAP (Homo sapiens) (UniProt P98170); experiment: small molecules binding XIAP protein – biophysical, small-molecule microarray, fluorescence 635 nm, primary screen (AID 1181); details: higher = more signal;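 also: score merges 667 nm emission and signal to noise over triplicate slides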
# Chain of E3 ubiquitin-protein ligase XIAP (Homo sapiens) (P98170 whole entry, looked up): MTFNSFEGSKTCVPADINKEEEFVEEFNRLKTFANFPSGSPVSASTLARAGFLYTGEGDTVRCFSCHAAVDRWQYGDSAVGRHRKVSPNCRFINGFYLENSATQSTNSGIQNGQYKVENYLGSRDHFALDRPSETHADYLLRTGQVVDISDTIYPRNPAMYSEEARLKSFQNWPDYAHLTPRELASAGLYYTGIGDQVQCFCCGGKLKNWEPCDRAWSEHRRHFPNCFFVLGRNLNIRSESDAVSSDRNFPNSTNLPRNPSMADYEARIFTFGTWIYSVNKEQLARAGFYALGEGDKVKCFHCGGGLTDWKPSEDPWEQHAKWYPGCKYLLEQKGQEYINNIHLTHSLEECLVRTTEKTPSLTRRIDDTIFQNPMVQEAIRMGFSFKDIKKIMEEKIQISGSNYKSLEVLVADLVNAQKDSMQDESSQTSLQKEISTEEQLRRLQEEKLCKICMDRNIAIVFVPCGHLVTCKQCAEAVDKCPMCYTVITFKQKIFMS
Compound,z-score [1],z-score [2],z-score [3],z-score [4],z-score [5],z-score [6],z-score [7],z-score [8],z-score [9],z-score [10],z-score [11],z-score [12],z-score [13],composite z-score [14],z-score [15],z-score [16],z-score [17],z-score [18],z-score [19],composite z-score [20]
COc1cc2c(cc1O)C=[N+](C)CC2,1.82,0.775,0.496,-0.0896,0.245,0.424,0.964 (inactive),-0.0385,-0.635,-1.52 (inactive),-0.365,0.248 (inactive),-0.765 (inactive),-1.7 (inactive),0.158 (inactive),-0.756 (inactive),0.313 (inactive),1.42 (inactive),-0.383,0.0613
COC(=O)[C@@]1(Cc2ccccc2)[C@H]2c3cc(C(=O)N(C)C)[nH]c3C[C@H]2CN1C(=O)c1ccccc1,-1.08,-0.0276,-0.78,0.047,-0.458,-0.592,-0.562 (inactive),0.816,-0.807,0.121 (inactive),-0.154,0.887 (inactive),-0.693 (inactive),-0.434 (inactive),0.0944 (inactive),0.439 (inactive),-0.513 (inactive),0.0889 (inactive),-0.57,0.215
OCc1ccc(C2=CC(c3cccs3)N(Cc3cccc(OC(F)(F)F)c3)CC2)cc1 (stereo not given),1.08,0.314,-0.65,-2.61,-0.633,-2.28,0.0997 (inactive),-0.0311,0.518,0.439 (inactive),-0.0049,-1.22 (inactive),-0.126 (inactive),-4.15 (inactive),-0.223 (inactive),-0.449 (inactive),0.301 (inactive),-0.544 (inactive),0.341,-0.192
CCCc1cc2c(n1Cc1cccc(Cl)c1)C(C)C1CN(C(=O)c3ccccc3)C(C)(C(=O)OC)C21 (stereo not given),-1.22,-0.278,0.101,-2.71,-4.69,1.4,-1.82 (inactive),-0.795,-1.61,-0.474 (inactive),-1.04,0.773 (inactive),-1.7 (inactive),-0.403 (inactive),0.619 (inactive),0.616 (inactive),-0.423 (inactive),-0.0676 (inactive),-1.56,0.621
COC(=O)[C@H]1C(=O)c2ccccc2O[C@@](C(=O)OC)(c2ccccc2)[C@@H]1c1ccccc1,-0.513,-0.328,0.159,-1.16,-0.144,-0.598,-0.31 (inactive),-0.203,0.271,-0.002 (inactive),-0.515,-0.54 (inactive),-0.0272 (inactive),0.0983 (inactive),-0.233 (inactive),0.174 (inactive),0.27 (inactive),0.419 (inactive),0.223,0.182
OCc1ccc(C2=CC(C3CC3)N(Cc3sc4ccccc4c3Cl)CC2)cc1 (stereo not given),-1.09,0.656,-0.328,-3.17,-3.29,0.353,0.501 (inactive),-0.913,-0.434,-0.497 (inactive),-0.0351,-4.2 (inactive),-1.43 (inactive),-1.3 (inactive),-0.411 (inactive),1.76 (inactive),-1.71 (inactive),-1.33 (inactive),-1.37,0.539
CCOC(=O)[C@H]1CC=C2C(=O)Oc3ccccc3[C@@H]21,-0.961,-0.214,-1.13,-1.35,-0.132,-0.417,0.846 (inactive),0.979,-1.08,0.991 (inactive),0.867,-10.4 (active),-0.848 (inactive),0.188 (inactive),0.381 (inactive),-1.43 (inactive),-0.475 (inactive),-1.11 (inactive),-0.575,-0.0727
COC(=O)[C@@]1(Cc2ccc(F)cc2)[C@H]2c3cc(C(=O)N(C)C)[nH]c3C[C@H]2CN1C(=O)c1ccccc1,-0.632,-0.597,0.337,0.334,-0.425 [setting not given],0.174,0.0376 [setting not given] (inactive),-0.101 [setting not given],-0.872,-0.868 [setting not given] (inactive),-1.3,1.11 [setting not given] (inactive),-0.811 [setting not given] (inactive),0.25 [setting not given] (inactive),0.191 (inactive),1.09 [setting not given] (inactive),-0.119 [setting not given] (inactive),0.169 [E. coli growth] (inactive),-0.487 [setting not given],0.0546
C[C@@H]1Cc2c(cnc3c2CN(C)CC3)CO1,0.298,0.288,-0.153,-1.39,0.089,0.389,0.284 (inactive),-0.258,0.677,0.707 (inactive),0.507,-0.583 (inactive),0.335 (inactive),-0.7 (inactive),0.0008 (inactive),-0.498 (inactive),-0.151 (inactive),0.0072 (inactive),0.992,0.276
CN1CCc2nc(CO)c(CO)cc2C1,1.18,0.593,0.0749,-1.02,0.672,0.302,-0.23 (inactive),0.38,1.04,0.515 (inactive),0.328,1.31 (inactive),0.692 (inactive),0.693 (inactive),-0.188 (inactive),1.18 (inactive),0.0008 (inactive),-0.019 (inactive),1.42,-0.144
CCOC(=O)[C@H]1CC=C2C(=O)Oc3ccc(Br)cc3[C@@H]21,-2.46,-0.556,-2.35,-2.9,-3.93,1.36,0.599 (inactive),0.407,0.132,0.234 (inactive),0.328,-17 (active),-0.595 (inactive),-0.89 (inactive),0.477 (inactive),-14 (active),-0.936 (inactive),-0.568 (inactive),-0.0544,0.355
COC(=O)C1(C)C=C2C(=C(C)C(=O)C2C)CN1 (stereo not given),-1.32,-0.254,-1.21,0.224,-2.24,-1.57,-0.482 (inactive),0.262,-0.221,-1.62 (inactive),-1.13,2.09 (inactive),-2.31 (inactive),-0.809 (inactive),1.53 (inactive),1.17 (inactive),-0.608 (inactive),-1.64 (inactive),-1.24,0.226
COC(=O)[C@H]1[C@H](c2ccccc2)C(=O)[C@]2(O)c3ccccc3O[C@@]12c1ccccc1,0.594,0.833,-0.0328,0.391,0.001,0.338,-0.113 (inactive),0.289,-0.0594,-1.73 (inactive),-0.514,-2.2 (inactive),-0.417 (inactive),-1.36 (inactive),0.711 (inactive),-1.43 (inactive),0.401 (inactive),-1.04 (inactive),-0.865,0.17
C=C(CC1(CNP(=O)(c2ccccc2)c2ccccc2)CC1)c1ccccc1,-1.21,-0.457,-1.36,-0.159,-0.614,-1.41,-0.531 (inactive),0.29,-0.987,0.344 (inactive),-0.101,0.736 (inactive),-0.342 (inactive),0.271 (inactive),0.0944 (inactive),0.389 (inactive),-0.174 (inactive),0.249 (inactive),-0.34,-0.177
CCCC=C(CCC)[C@@H](NP(=O)(c1ccccc1)c1ccccc1)c1ccccc1,-0.0868,-0.298,0.559,-0.687,-1.27,-1.95,0.21 (inactive),0.368,-1.5,1.82 (inactive),2.47,1.4 (inactive),1.16 (inactive),0.0585 (inactive),0.0944 (inactive),-0.903 (inactive),-0.486 (inactive),-0.236 (inactive),1.3,0.0205
C[C@@H]1OC=C2[C@@H](O)[C@H]3O[C@H]3C(=O)[C@]23[C@H]1[C@H]1C2=C([C@@H](O)[C@H]4O[C@H]4C2=O)[C@@H]3O[C@@H]1C,0.304,0.441,0.0428,-0.297,-0.594,-0.888,-0.3 (inactive),0.0604,0.144,0.703 (inactive),0.216,0.243 (inactive),0.103 (inactive),-0.0198 (inactive),0.0251 (inactive),-0.541 (inactive),-0.03 (inactive),-0.0416 (inactive),0.864,-0.135
